Source: paper PMC5540273 (PLoS ONE, 2017)
Where two headings read alike, the source gives them in different places.

Experiments:
RIPK2 = settings: concentration: 1 μM, replicates: in singlicate; n = 1
RIPK4 = settings: concentration: 1 μM, replicates: in singlicate; n = 1
RIPK5 = settings: concentration: 1 μM, replicates: in singlicate; n = 1
ROCK1 = settings: n = 1
ROCK2 = settings: concentration: 1 μM, replicates: in singlicate; n = 1
ROS1 = settings: concentration: 1 μM, replicates: in singlicate; n = 1
[1] = system: RPS6KA4(Kin.Dom.1-N-terminal); settings: concentration: 1 μM, replicates: in singlicate; n = 1
[2] = system: RPS6KA4(Kin.Dom.2-C-terminal); settings: concentration: 1 μM, replicates: in singlicate; n = 1
[3] = system: RPS6KA5(Kin.Dom.1-N-terminal); settings: concentration: 1 μM, replicates: in singlicate; n = 1
[4] = system: RPS6KA5(Kin.Dom.2-C-terminal); settings: concentration: 1 μM, replicates: in singlicate; n = 1
[5] = system: T1, RSK1(Kin.Dom.1-N-terminal); settings: concentration: 1 μM, replicates: in singlicate; n = 1
T1 construct: gene RPS6KA1

[6] = system: T2, RSK1(Kin.Dom.2-C-terminal); settings: concentration: 1 μM, replicates: in singlicate; n = 1
T2 construct: gene RPS6KA1

[7] = system: T3, RSK2(Kin.Dom.1-N-terminal); settings: concentration: 1 μM, replicates: in singlicate; n = 1
T3 construct: gene RPS6KA3

[8] = system: T4, RSK2(Kin.Dom.2-C-terminal); settings: concentration: 1 μM, replicates: in singlicate; n = 1
T4 construct: gene RPS6KA3

[9] = system: T5, RSK3(Kin.Dom.1-N-terminal); settings: concentration: 1 μM, replicates: in singlicate; n = 1
T5 construct: gene RPS6KA2

[10] = system: T6, RSK3(Kin.Dom.2-C-terminal); settings: concentration: 1 μM, replicates: in singlicate; n = 1
T6 construct: gene RPS6KA2

[11] = system: T7, RSK4(Kin.Dom.1-N-terminal); settings: concentration: 1 μM, replicates: in singlicate; n = 1
T7 construct: gene RPS6KA6

[12] = system: T8, RSK4(Kin.Dom.2-C-terminal); settings: concentration: 1 μM, replicates: in singlicate; n = 1
T8 construct: gene RPS6KA6

S6K1 = settings: concentration: 1 μM, replicates: in singlicate; n = 1
SBK1 = settings: concentration: 1 μM, replicates: in singlicate; n = 1
[13] = concentration: 1 μM, replicates: in singlicate
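Further: KINOMEscan kinase panel screen.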

## O=C(Nc1n[nH]c2cc(-c3ccccc3F)ccc12)C1CC1 [SB-733371]
RIPK2
  %Inh: 11%
RIPK4
  %Inh: 13%
RIPK5
  %Inh: 0%
ROCK1; [13]
  %Inh: 0%
ROCK2
  %Inh: 0%
ROS1
  %Inh: 4%
[1]
  %Inh: 0%
[2]
  %Inh: 0%
[3]
  %Inh: 0%
[4]
  %Inh: 0%
[5]
  %Inh: 32%
[6]
  %Inh: 0%
[7]
  %Inh: 34%
[8]
  %Inh: 0%
[9]
  %Inh: 0%
[10]
  %Inh: 0%
[11]
  %Inh: 0%
[12]
  %Inh: 0%
S6K1
  %Inh: 0%
SBK1
  %Inh: 17%

## Cc1nnc(-c2ccc(C)c(-c3ccc(C(=O)O)cc3)c2)o1 [GW608005]
RIPK2
  %Inh: 0%
RIPK4
  %Inh: 9%
RIPK5
  %Inh: 0%
ROCK1; [13]
  %Inh: 0%
ROCK2
  %Inh: 0%
ROS1
  %Inh: 0%
[1]
  %Inh: 0%
[2]
  %Inh: 0%
[3]
  %Inh: 9%
[4]
  %Inh: 0%
[5]
  %Inh: 2%
[6]
  %Inh: 2%
[7]
  %Inh: 0%
[8]
  %Inh: 2%
[9]
  %Inh: 3%
[10]
  %Inh: 0%
[11]
  %Inh: 0%
[12]
  %Inh: 2%
S6K1
  %Inh: 10%
SBK1
  %Inh: 4%

## COc1ccc(-n2cnc3c(N)ncnc32)cc1 [SKF-97236]
RIPK2
  %Inh: 15%
RIPK4
  %Inh: 9%
RIPK5
  %Inh: 10%
ROCK1; [13]
  %Inh: 5%
ROCK2
  %Inh: 20%
ROS1
  %Inh: 0%
[1]
  %Inh: 12%
[2]
  %Inh: 0%
[3]
  %Inh: 15%
[4]
  %Inh: 0%
[5]
  %Inh: 0%
[6]
  %Inh: 0%
[7]
  %Inh: 11%
[8]
  %Inh: 22%
[9]
  %Inh: 9%
[10]
  %Inh: 0%
[11]
  %Inh: 9%
[12]
  %Inh: 36%
S6K1
  %Inh: 9%
SBK1
  %Inh: 13%

## CCn1c(-c2ccoc2)nc2cnccc21 [SB-733887]
RIPK2
  %Inh: 6%
RIPK4
  %Inh: 30%
RIPK5
  %Inh: 0%
ROCK1; [13]
  %Inh: 0%
ROCK2
  %Inh: 23%
ROS1
  %Inh: 0%
[1]
  %Inh: 0%
[2]
  %Inh: 0%
[3]
  %Inh: 9%
[4]
  %Inh: 0%
[5]
  %Inh: 9%
[6]
  %Inh: 4%
[7]
  %Inh: 0%
[8]
  %Inh: 0%
[9]
  %Inh: 0%
[10]
  %Inh: 0%
[11]
  %Inh: 0%
[12]
  %Inh: 0%
S6K1
  %Inh: 18%
SBK1
  %Inh: 0%

## CCn1c(-c2nonc2N)nc2ccccc21 [SB-693162/GW549034]
RIPK2
  %Inh: 0%
RIPK4
  %Inh: 6%
RIPK5
  %Inh: 53%
ROCK1; 1 µM
  %Inh: 78%
ROCK2
  %Inh: 76%
ROS1
  %Inh: 0%
[1]
  %Inh: 0%
[2]
  %Inh: 40%
[3]
  %Inh: 0%
[4]
  %Inh: 0%
[5]
  %Inh: 6%
[6]
  %Inh: 4%
[7]
  %Inh: 41%
[8]
  %Inh: 3%
[9]
  %Inh: 4%
[10]
  %Inh: 19%
[11]
  %Inh: 48%
[12]
  %Inh: 15%
S6K1
  %Inh: 43%
SBK1
  %Inh: 22%

## Cc1nnc(-c2ccc3ncn(-c4ccc(S(C)=O)cc4)c3c2)o1 (stereo not shown)
RIPK2
  %Inh: 19%
RIPK4
  %Inh: 0%
RIPK5
  %Inh: 0%
ROCK1; [13]
  %Inh: 0%
ROCK2
  %Inh: 16%
ROS1
  %Inh: 0%
[1]
  %Inh: 0%
[2]
  %Inh: 0%
[3]
  %Inh: 3%
[4]
  %Inh: 4%
[5]
  %Inh: 19%
[6]
  %Inh: 21%
[7]
  %Inh: 4%
[8]
  %Inh: 0%
[9]
  %Inh: 0%
[10]
  %Inh: 18%
[11]
  %Inh: 0%
[12]
  %Inh: 32%
S6K1
  %Inh: 0%
SBK1
  %Inh: 0%

## Nc1n[nH]c2ncc(-c3ccccc3)cc12 [SB-517081]
RIPK2
  %Inh: 18%
RIPK4
  %Inh: 19%
RIPK5
  %Inh: 5%
ROCK1; [13]
  %Inh: 14%
ROCK2
  %Inh: 2%
ROS1
  %Inh: 0%
[1]
  %Inh: 7%
[2]
  %Inh: 0%
[3]
  %Inh: 41%
[4]
  %Inh: 25%
[5]
  %Inh: 25%
[6]
  %Inh: 0%
[7]
  %Inh: 10%
[8]
  %Inh: 0%
[9]
  %Inh: 7%
[10]
  %Inh: 0%
[11]
  %Inh: 0%
[12]
  %Inh: 36%
S6K1
  %Inh: 8%
SBK1
  %Inh: 8%

## Nc1ncnc2c1ncn2-c1cccc2ccccc12 [SKF-97184]
RIPK2
  %Inh: 7%
RIPK4
  %Inh: 8%
RIPK5
  %Inh: 5%
ROCK1; [13]
  %Inh: 67%
ROCK2
  %Inh: 0%
ROS1
  %Inh: 0%
[1]
  %Inh: 10%
[2]
  %Inh: 0%
[3]
  %Inh: 10%
[4]
  %Inh: 2%
[5]
  %Inh: 16%
[6]
  %Inh: 16%
[7]
  %Inh: 38%
[8]
  %Inh: 0%
[9]
  %Inh: 0%
[10]
  %Inh: 36%
[11]
  %Inh: 11%
[12]
  %Inh: 0%
S6K1
  %Inh: 15%
SBK1
  %Inh: 28%

## Cl.c1ccc(Cn2cnc3cc(Nc4ncnc5ccccc45)ccc32)cc1 [GW272142]
RIPK2
  %Inh: 0%
RIPK4
  %Inh: 12%
RIPK5
  %Inh: 5%
ROCK1; [13]
  %Inh: 4%
ROCK2
  %Inh: 2%
ROS1
  %Inh: 6%
[1]
  %Inh: 6%
[2]
  %Inh: 0%
[3]
  %Inh: 0%
[4]
  %Inh: 7%
[5]
  %Inh: 0%
[6]
  %Inh: 0%
[7]
  %Inh: 0%
[8]
  %Inh: 0%
[9]
  %Inh: 0%
[10]
  %Inh: 6%
[11]
  %Inh: 0%
[12]
  %Inh: 5%
S6K1
  %Inh: 0%
SBK1
  %Inh: 1%

## CCC(=O)c1c(-c2ccccc2)c2cc(Cl)ccc2c(=O)n1Cc1ccc(C(=O)O)cc1
RIPK2
  %Inh: 0%
RIPK4
  %Inh: 0%
RIPK5
  %Inh: 5%
ROCK1; [13]
  %Inh: 0%
ROCK2
  %Inh: 0%
ROS1
  %Inh: 0%
[1]
  %Inh: 0%
[2]
  %Inh: 7%
[3]
  %Inh: 0%
[4]
  %Inh: 0%
[5]
  %Inh: 0%
[6]
  %Inh: 0%
[7]
  %Inh: 0%
[8]
  %Inh: 0%
[9]
  %Inh: 0%
[10]
  %Inh: 0%
[11]
  %Inh: 0%
[12]
  %Inh: 0%
S6K1
  %Inh: 0%
SBK1
  %Inh: 0%

## COc1cc(Nc2nccc(N3CCC(NC(=O)C4COc5ccccc5O4)C3)n2)cc(OC)c1OC (stereo not shown) [GSK1379761]
RIPK2
  %Inh: 0%
RIPK4
  %Inh: 0%
RIPK5
  %Inh: 0%
ROCK1; [13]
  %Inh: 26%
ROCK2
  %Inh: 37%
ROS1
  %Inh: 54%
[1]
  %Inh: 0%
[2]
  %Inh: 0%
[3]
  %Inh: 0%
[4]
  %Inh: 0%
[5]
  %Inh: 3%
[6]
  %Inh: 4%
[7]
  %Inh: 0%
[8]
  %Inh: 24%
[9]
  %Inh: 0%
[10]
  %Inh: 12%
[11]
  %Inh: 0%
[12]
  %Inh: 2%
S6K1
  %Inh: 0%
SBK1
  %Inh: 20%
